Experimental data published in PubChem BioAssay (Tox21).
Where “and” joins values, the source holds several entries; their conditions need not be identical. Equal entries are not always repeated. Records with an inconclusive call do not appear. Calls of active or inactive are those of the source. Unless noted, calls follow the shape of the dose curve; as a rule, active = well fitted curve in the direction sought with a large enough effect in the repeat runs; inconclusive = weak or mixed curves; inactive = no such curve, though single readings can be large; an effect the other way counts as inactive or inconclusive.

Tests used:
[1] = qHTS assay to identify small molecule antagonists of the thyroid receptor (TR) signaling pathway - cell viability counter screen (AID 743064); also: nearly all actives have a fitted effect of over 50% in size
Procedure, shortened: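 Fluorescence from CellTiter-Fluor, added after 23.5 h exposure at 37 °C, reported viability of GH3.TRE-Luc cells co-treated with compound and 1 nM T3. Measured in the same wells as the luciferase TR readout.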

[2] = qHTS assay to identify small molecule antagonists of the thyroid receptor (TR) signaling pathway (AID 743065); also: nearly all actives have a fitted effect of over 55% in size
Procedure, shortened: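 GH3.TRE-Luc rat pituitary cells carrying two TR response elements driving luciferase were plated for 4 h, given compound plus 1 nM T3 (final), and incubated 23.5 h at 37 C. ONE-Glo luminescence measured reporter inhibition; CellTiter-Fluor fluorescence tracked cytotoxicity.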

[3] = tested on: thyroid hormone receptor (rat, GH3 cells); assay: qHTS assay to identify small molecule agonists of the thyroid receptor (TR) signaling pathway (AID 743066; calls by dose curve)
[4] = biological target: Estrogen receptor (Homo sapiens) (UniProt P03372); assay: qHTS assay to identify small molecule antagonists of the estrogen receptor alpha (ER-alpha) signaling pathway (AID 743069; active = well fitted curve in the direction sought with a large enough effect in the signal ratio in the repeat runs, not every such curve was filed as active; the % refers to the signal ratio)
Sequence of Estrogen receptor (Homo sapiens) (P03372 whole entry, looked up): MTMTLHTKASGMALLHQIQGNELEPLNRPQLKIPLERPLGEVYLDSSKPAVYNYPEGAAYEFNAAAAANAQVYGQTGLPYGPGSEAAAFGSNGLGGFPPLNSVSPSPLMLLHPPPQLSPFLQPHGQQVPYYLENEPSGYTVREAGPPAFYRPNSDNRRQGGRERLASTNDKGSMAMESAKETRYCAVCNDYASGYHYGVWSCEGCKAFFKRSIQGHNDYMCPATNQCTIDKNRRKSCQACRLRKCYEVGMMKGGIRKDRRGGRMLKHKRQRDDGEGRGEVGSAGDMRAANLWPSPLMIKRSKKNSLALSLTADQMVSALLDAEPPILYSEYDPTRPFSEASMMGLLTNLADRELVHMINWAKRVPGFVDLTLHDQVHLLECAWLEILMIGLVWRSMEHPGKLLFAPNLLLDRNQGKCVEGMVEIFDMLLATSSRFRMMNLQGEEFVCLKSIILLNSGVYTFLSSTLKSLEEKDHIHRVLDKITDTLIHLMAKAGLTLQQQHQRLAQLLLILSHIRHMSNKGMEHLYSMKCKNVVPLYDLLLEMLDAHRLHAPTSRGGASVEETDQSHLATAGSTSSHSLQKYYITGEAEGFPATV
Procedure, shortened: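 HEK293 cells stably carrying an ER-alpha-UAS-bla beta-lactamase reporter were pre-cultured overnight in 2% charcoal-stripped FBS medium. Test compounds in DMSO were added together with 17beta-estradiol for 18 hr at 37C. Read-out was fluorescence after 2 hr with LiveBLAzer B/G FRET substrate at room temperature.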

[5] = qHTS assay to identify small molecule antagonists of the estrogen receptor alpha (ER-alpha) signaling pathway - cell viability counter screen (AID 743074; calls by dose curve; also: nearly all actives have a fitted effect of over 45% in size)
[6] = biological target: Estrogen receptor (Homo sapiens) (UniProt P03372); assay: qHTS assay to identify small molecule agonists of the estrogen receptor alpha (ER-alpha) signaling pathway (AID 743075; calls by dose curve)
[7] = biological target: Estrogen receptor (Homo sapiens) (UniProt P03372); assay: qHTS assay to identify small molecule agonists of the estrogen receptor alpha (ER-alpha) signaling pathway using the BG1 cell line (AID 743079); conditions: BG1Luc4E2 cells, ERE-luciferase agonist, 22 h; also: nearly all actives have a fitted effect of over 20% in size
[8] = qHTS assay to identify small molecule antagonists of the estrogen receptor alpha (ER-alpha) signaling pathway using the BG1 cell line (AID 743080; calls by dose curve;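 also: BG1 cells stimulated with 17beta-estradiol alongside compound; nearly all actives have a fitted effect of over 25% in size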)
Procedure, shortened: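 Quantitative HTS on the Tox21 10K library: BG1 cells with endogenous ER-alpha and ERE-luciferase reporter, 17beta-estradiol stimulation, 21.5 h compound exposure, luminescence endpoint with parallel fluorescence cytotoxicity counter-read.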

[9] = qHTS assay to identify small molecule antagonists of the estrogen receptor alpha (ER-alpha) signaling pathway using the BG1 cell line - cell viability counter screen (AID 743081);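 also: compound given together with 17beta-estradiol as the ER stimulus; nearly all actives have a fitted effect of over 45% in size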
Aromatase (Homo sapiens) = Aromatase (Homo sapiens) (UniProt P11511); assay: qHTS assay to identify aromatase inhibitors (AID 743083); also: nearly all actives have a fitted effect of over 55% in size
Sequence of Aromatase (Homo sapiens) (P11511 whole entry, looked up): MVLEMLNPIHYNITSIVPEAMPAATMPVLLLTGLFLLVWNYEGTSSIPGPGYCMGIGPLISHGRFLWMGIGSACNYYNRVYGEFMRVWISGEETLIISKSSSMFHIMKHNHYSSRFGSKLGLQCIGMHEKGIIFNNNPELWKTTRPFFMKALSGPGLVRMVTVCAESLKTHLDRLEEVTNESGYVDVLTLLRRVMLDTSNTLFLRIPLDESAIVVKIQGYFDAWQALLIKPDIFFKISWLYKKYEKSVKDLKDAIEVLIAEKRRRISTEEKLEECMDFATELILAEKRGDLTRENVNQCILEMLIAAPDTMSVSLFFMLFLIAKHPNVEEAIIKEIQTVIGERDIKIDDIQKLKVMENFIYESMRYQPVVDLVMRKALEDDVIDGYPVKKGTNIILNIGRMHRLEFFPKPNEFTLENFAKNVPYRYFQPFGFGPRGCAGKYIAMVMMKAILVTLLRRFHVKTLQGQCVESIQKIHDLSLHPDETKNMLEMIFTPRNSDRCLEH

[10] = qHTS assay to identify aromatase inhibitors - cell viability counter screen (AID 743084);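 also: cells stimulated with testosterone during compound exposure; nearly all actives have a fitted effect of over 55% in size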
[11] = biological target: Aryl hydrocarbon receptor (Homo sapiens) (UniProt P35869); assay: qHTS assay to identify small molecule that activate the aryl hydrocarbon receptor (AhR) signaling pathway (AID 743085);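 also: HG2L7.5c1 human HepG2 liver cells with stably integrated DRE-driven firefly reporter; nearly all actives have a fitted effect of over 15% in size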
Sequence of Aryl hydrocarbon receptor (Homo sapiens) (P35869 whole entry, looked up): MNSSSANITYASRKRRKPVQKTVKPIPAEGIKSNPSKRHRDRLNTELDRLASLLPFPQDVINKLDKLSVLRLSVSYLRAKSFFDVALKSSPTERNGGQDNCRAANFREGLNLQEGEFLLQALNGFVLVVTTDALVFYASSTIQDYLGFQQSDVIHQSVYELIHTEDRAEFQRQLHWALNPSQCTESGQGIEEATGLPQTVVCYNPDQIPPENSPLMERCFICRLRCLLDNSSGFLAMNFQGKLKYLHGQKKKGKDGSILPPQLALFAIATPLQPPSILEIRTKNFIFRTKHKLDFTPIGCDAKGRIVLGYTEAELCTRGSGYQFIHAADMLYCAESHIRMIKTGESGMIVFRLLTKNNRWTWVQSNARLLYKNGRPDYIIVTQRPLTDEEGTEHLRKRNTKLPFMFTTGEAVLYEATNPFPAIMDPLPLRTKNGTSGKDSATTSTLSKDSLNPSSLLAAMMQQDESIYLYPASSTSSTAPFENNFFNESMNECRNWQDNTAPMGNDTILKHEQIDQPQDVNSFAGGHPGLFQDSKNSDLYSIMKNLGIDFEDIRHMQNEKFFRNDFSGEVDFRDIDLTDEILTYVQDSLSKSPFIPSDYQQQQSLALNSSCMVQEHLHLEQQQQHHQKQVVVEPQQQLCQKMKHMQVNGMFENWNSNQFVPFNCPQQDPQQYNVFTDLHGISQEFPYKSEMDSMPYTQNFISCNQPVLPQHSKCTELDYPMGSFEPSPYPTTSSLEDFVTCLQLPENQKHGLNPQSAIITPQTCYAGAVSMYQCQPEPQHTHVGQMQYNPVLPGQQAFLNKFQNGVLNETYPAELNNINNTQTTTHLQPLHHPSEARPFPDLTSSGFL
Procedure, shortened: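 Cell line HG2L7.5c1 (human hepatoma, 20× DRE-luc). Plated, 5 h 37C, compound/DMSO added, 24 h 37C. CellTiter-Fluor 30 min 37C → fluorescence; then ONE-Glo 30 min RT → luminescence.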

[12] = qHTS assay to identify small molecule that activate the aryl hydrocarbon receptor (AhR) signaling pathway - cell viability counter screen (AID 743086);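 also: HepG2 liver cells carrying the AhR DRE luciferase reporter; nearly all actives have a fitted effect of over 45% in size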
Procedure, shortened: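 HepG2-AhR-luc (HG2L7.5c1) cells, 4000/well, were preincubated 5 h at 37C, exposed to compound in qHTS format for 24 hr at 37C, then given CellTiter-Fluor for 30 min; viability was read as fluorescence in the reporter wells.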

[13] = biological target: Peroxisome proliferator-activated receptor gamma (Homo sapiens) (UniProt P37231); assay: qHTS assay to identify small molecule agonists of the peroxisome proliferator-activated receptor gamma (PPARg) signaling pathway (AID 743094; active = well fitted activation curve with a large enough effect in the signal ratio in the repeat runs, not every such curve was filed as active; the % refers to the signal ratio)
Sequence of Peroxisome proliferator-activated receptor gamma (Homo sapiens) (P37231 whole entry, looked up): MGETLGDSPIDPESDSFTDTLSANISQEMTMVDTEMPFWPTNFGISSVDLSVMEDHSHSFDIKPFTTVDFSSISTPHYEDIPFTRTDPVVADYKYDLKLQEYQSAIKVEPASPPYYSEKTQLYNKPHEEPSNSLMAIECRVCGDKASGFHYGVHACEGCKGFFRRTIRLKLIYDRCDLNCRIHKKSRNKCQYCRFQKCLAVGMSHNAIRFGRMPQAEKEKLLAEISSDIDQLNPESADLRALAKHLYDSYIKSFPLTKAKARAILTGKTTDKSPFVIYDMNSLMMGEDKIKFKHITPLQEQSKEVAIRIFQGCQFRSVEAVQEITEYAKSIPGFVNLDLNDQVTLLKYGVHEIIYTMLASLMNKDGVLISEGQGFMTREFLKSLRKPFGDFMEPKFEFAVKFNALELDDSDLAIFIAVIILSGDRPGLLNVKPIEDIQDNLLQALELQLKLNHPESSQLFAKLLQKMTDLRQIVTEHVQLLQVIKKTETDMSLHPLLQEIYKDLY
Procedure, shortened: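 Following 5 h plating at 37C, PPARg-bla HEK293H cells receive compound or DMSO for 17 h; fluorescence intensity is recorded after LiveBLAzer B/G loading for 1 h at room temperature.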

[14] = biological target: Peroxisome proliferator-activated receptor gamma (Homo sapiens) (UniProt P37231); assay: qHTS assay to identify small molecule antagonists of the peroxisome proliferator-activated receptor gamma (PPARg) signaling pathway (AID 743191; calls by dose curve; also: nearly all actives have a fitted effect of over 30% in size)
Procedure, shortened: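 GeneBLAzer PPARg UAS-bla HEK293H cells carrying a UAS-driven beta-lactamase reporter were plated at 3000 cells/well, preincubated 5 h at 37C, then given compound for 17 h at 37C; LiveBLAzer B/G FRET substrate was read after 1 h at room temperature.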

[15] = qHTS assay for small molecule agonists of the antioxidant response element (ARE) signaling pathway (AID 743202; active = well fitted activation curve with a large enough effect in the signal ratio in the repeat runs, not every such curve was filed as active; the % refers to the signal ratio)
Procedure, shortened: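 Read-out: LiveBLAzer B/G FRET substrate fluorescence after 2 h at room temperature, following 16 h compound treatment at 37 C of HepG2 cells carrying an ARE-driven beta-lactamase reporter.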

[16] = qHTS assay for small molecule agonists of the antioxidant response element (ARE) signaling pathway - cell viability counter screen (AID 743203; calls by dose curve; also: nearly all actives have a fitted effect of over 55% in size)
Procedure, shortened: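 Compounds in DMSO were pinned onto ARE-bla HepG2 cells plated 5 hrs earlier at 2,000 cells/well. Sixteen hours later at 37C/5% CO2, CellTiter-Glo was added and luminescence measured after 30 min at room temperature.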

[17] = qHTS assay for small molecule activators of the heat shock response signaling pathway - cell viability counter screen (AID 743209); also: nearly all actives have a fitted effect of over 50% in size
Procedure, shortened: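 Counter screen for cytotoxicity in HeLa HSE-bla reporter cells. Treatment was 5 h at 37 C; viability was detected by luminescent ATP assay (CellTiter-Glo) in the same wells as the beta-lactamase read.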

[18] = qHTS assay for small molecule activators of the heat shock response signaling pathway (AID 743210; active = well fitted activation curve with a large enough effect in the signal ratio in the repeat runs, with a control signal flat, not every such curve was filed as active; the % refers to the signal ratio)
Procedure, shortened: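 HSE-bla HeLa cells (beta-lactamase reporter under heat shock response elements) were exposed to compounds for 5 h at 37 C, then loaded with LiveBLAzer B/G FRET substrate for 2.5 h at room temperature before fluorescence reading.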

[19] = qHTS assay to identify small molecule antagonists of the peroxisome proliferator-activated receptor gamma (PPARg) signaling pathway - cell viability counter screen (AID 743194); conditions: Potency: co-treated with 50 nM rosiglitazone; also: nearly all actives have a fitted effect of over 55% in size
Procedure, shortened: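 PPARg-UAS-bla HEK293H cells were plated, rested 5 h at 37 C, then treated with compounds plus rosiglitazone (50 nM final) for 17 h at 37 C; viability was then read by CellTiter-Glo luminescence after 30 min at room temperature.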
% is scaled to controls: 0 for no effect and ±100 for the full control effect.

CC(=O)C(Cl)Cl
inactive: Potency [1] | Potency [2] | Potency [3] | Potency [4] | outcome [5] | Potency [6] | activation ([7]; at 95 µM (top of the series)) 0.96% | Potency [8] | Potency [9] | Potency (Aromatase (Homo sapiens)) | Potency [10] | Potency [11] | outcome [12] | outcome [13] | Potency [14] | Potency [15] | Potency [16] | Potency [17] | outcome [18]

CCC/C(=N\OCC)C1=C(O)CC(CC(C)SCC)CC1=O (stereo not drawn)
inactive: Potency [1] | Potency [2] | Potency [3] | Potency [4] | outcome [5] | Potency [6] | activation ([7]; at 95 µM (top of the series)) -1.67% | Potency [8] | Potency [9] | Potency (Aromatase (Homo sapiens)) | Potency [10] | Potency [11] | outcome [12] | outcome [13] | Potency [14] | Potency [19] | Potency [16] | Potency [17]

BrCCCCCCBr
inactive: Potency [1] | Potency [2] | Potency [3] | Potency [4] | outcome [5] | Potency [6] | activation ([7]; at 70.3 µM (top of the series)) -3.68% | Potency [8] | Potency [9] | Potency (Aromatase (Homo sapiens)) | Potency [10] | outcome [12] | outcome [13] | Potency [14] | Potency [19] | Potency [16] | Potency [17] | outcome [18]

O=NN1CCN(N=O)CC1
inactive: Potency [1] | Potency [2] | Potency [3] | Potency [4] | outcome [5] | Potency [6] | activation ([7]; at 70.3 µM (top of the series)) 9.64% | Potency [8] | Potency [9] | Potency (Aromatase (Homo sapiens)) | Potency [10] | Potency [11] | outcome [12] | Potency [15] | Potency [16] | Potency [17]

CCCCCCI
inactive: Potency [1] | Potency [2] | Potency [3] | Potency [4] | outcome [5] | Potency [6] | activation ([7]; at 70.3 µM (top of the series)) 1.45% | Potency [8] | Potency [9] | Potency (Aromatase (Homo sapiens)) | Potency [10] | Potency [11] | outcome [12] | outcome [13] | Potency [14] | Potency [19] | Potency [15] | Potency [16] | outcome [18]

COC(=O)C(c1ccccc1)C1CCCCN1 (stereo not drawn)
inactive: Potency [1] | Potency [2] | Potency [3] | Potency [4] | outcome [5] | Potency [6] | activation ([7]; at 70.3 µM (top of the series)) 2.44% and -6.09% | Potency [8] | Potency [9] | Potency (Aromatase (Homo sapiens)) | Potency [10] | Potency [11] | outcome [12] | outcome [13] | Potency [14] | Potency [19] | Potency [17] | outcome [18]

Cc1coc2c1CCC(C)C2 (stereo not drawn)
inactive: Potency [1] | Potency [2] | Potency [3] | Potency [4] | outcome [5] | Potency [6] | Potency [8] | Potency [9] | Potency (Aromatase (Homo sapiens)) | Potency [10] | outcome [12] | Potency [19] | Potency [17] | outcome [18]

O=C1c2ccccc2C(=O)c2ccccc21
inactive: Potency [1] | Potency [2] | Potency [3] | Potency [4] | outcome [5] | Potency [6] | Potency (Aromatase (Homo sapiens)) | Potency [10] | Potency [11] | outcome [12] | outcome [13] | Potency [14] | Potency [19] | Potency [15] | Potency [16] | Potency [17]
